An excerpt weighted towards active compounds, which were near 12% of everything screened.
SARS PLpro yeast: qHTS of Yeast-based Assay for SARS-CoV PLP. S. cerevisiae expressing SARS-CoV PLpro, growth rescue. 0.19% of 330,000 active. Potency, µM (highest dose often 32.9 µM), actives largely listed as activators; calls by dose curve; also: nearly all actives have a fitted effect of over 55% in size
Pf growth 96h: Primary qHTS for delayed death inhibitors of the malarial parasite plastid, 96 hour incubation | P. falciparum luciferase reporter growth, 96 h | Potency, µM (highest dose often 28.7 µM), most hits filed as inhibitors | 6.9% of 320,000 active | AID 504834, 2011
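Parasite growth measured via integrated firefly luciferase reporter in P. falciparum. Infected erythrocytes at 2% hematocrit, 0.05% parasitemia final were treated 96 hours at 37 C under 5% CO2, and luminescence was read.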
Pf growth 48h: Primary qHTS for delayed death inhibitors of the malarial parasite plastid, 48 hour incubation | P. falciparum luciferase growth in erythrocytes, 48 h | Potency, µM (top dose mostly 28.7 µM), actives largely listed as inhibitors | 5.9% of 310,000 active
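Luminescence readout; reporter = integrated firefly luciferase in P. falciparum. RBC culture at 2% hematocrit, 0.1% parasitemia final, 37 C/5% CO2; decreased signal taken as growth inhibition.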
AmpC no deterg: qHTS Inhibitors of AmpC Beta-Lactamase (assay without detergent). P00811. AmpC nitrocefin hydrolysis, absorbance 480 nm, 0.0001% Triton. Potency, µM (doses to about 57.1 µM), actives largely listed as inhibitors. 0.52% of 330,000 active; also: nearly all actives have a fitted effect of over 20% in size
Target sequence (P00811 whole entry, looked up): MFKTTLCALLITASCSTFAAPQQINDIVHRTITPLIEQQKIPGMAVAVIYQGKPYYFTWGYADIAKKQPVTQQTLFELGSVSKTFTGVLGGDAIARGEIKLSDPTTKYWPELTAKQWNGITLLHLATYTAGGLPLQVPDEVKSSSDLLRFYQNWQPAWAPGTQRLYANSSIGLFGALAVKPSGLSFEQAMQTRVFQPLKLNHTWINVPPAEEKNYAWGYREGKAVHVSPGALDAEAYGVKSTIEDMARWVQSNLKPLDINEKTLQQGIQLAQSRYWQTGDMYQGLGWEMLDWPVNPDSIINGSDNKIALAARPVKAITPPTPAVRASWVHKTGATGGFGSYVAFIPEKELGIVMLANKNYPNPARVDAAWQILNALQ
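20 mM phosphate pH 7.0 + 0.01% (detergent screen) or 0.0001% Triton X-100; 5.3 nM AmpC reagent; cpd preinc 15 min RT; nitrocefin (800 uM stock) to start; A480 q20 s × 4 min; Activity was normalised to no-enzyme and no-compound control wells.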
Sm TGR block: qHTS Assay for the Inhibitors of Schistosoma Mansoni Peroxiredoxins; Potency, µM (titrated, usually from 114 µM), actives largely listed as inhibitors; 3% of 360,000 active; Schistosoma mansoni thioredoxin glutathione reductase (TGR), Q962Y6; purified TGR, DTNB reduction, TNB absorbance 405 nm; also: nearly all actives have a fitted effect of over 60% in size
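TGR 20 nM + NADPH 100 uM (dispensed conc.), cpd preinc 15 min RT; start with NADPH (500 uM addition) then DTNB (15 mM addition). Kinetic TNB absorbance, 405 nm filter. Four-parameter Hill fit across titration.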
AmpC detergent: qHTS Inhibitors of AmpC Beta-Lactamase (assay with detergent) | 0.041% of 370,000 active | P00811 | AID 485294, 2010 | AmpC hydrolysis of nitrocefin, absorbance 480 nm, 0.01% Triton | Potency, µM (series often up to 114 µM), actives largely listed as inhibitors; also: nearly all actives have a fitted effect of over 25% in size
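AmpC (5.3 nM in the dispensed reagent) in 20 mM phosphate pH 7.0 with 0.01% (detergent screen) or 0.0001% Triton X-100 was preincubated with compounds for 15 min at room temperature. Nitrocefin was then added from an 800 uM solution, and hydrolysis was followed at 480 nm.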
Each line names hits and unclear results; the compound was inactive in the other large screens. Unless noted, calls follow the shape of the dose curve; as a rule, active = well fitted curve in the direction sought with a large enough effect; inconclusive = small, poorly fitted or top-dose-only effect, or another doubt; inactive = no such curve, though single readings can be large; an effect the other way counts as inactive or inconclusive.

CCOc1ccc(NC(=O)c2sc3nc(N4CCOCC4)c4c(c3c2N)CCCC4)cc1	Pf growth 96h 13µM, Pf growth 48h inconclusive
Cc1ccc2onc(CC(=O)Nc3cc(F)ccc3F)c2c1	none (no result: SARS PLpro yeast, Pf growth 96h, Pf growth 48h, AmpC no deterg)
Cn1cnc(S(=O)(=O)N2CCC(C(=O)Nc3ccc(Cl)c(C(F)(F)F)c3)CC2)c1	none (no result: SARS PLpro yeast, Pf growth 96h, Pf growth 48h, AmpC no deterg)
COc1ccc(S(=O)(=O)NCc2cccn2Cc2cc(C)ccc2C)cc1OC	none (no result: SARS PLpro yeast, Pf growth 96h, Pf growth 48h, AmpC no deterg)
COc1ccccc1NS(=O)(=O)c1ccc(N2CCOCC2)c(NC(=O)c2ccco2)c1	Pf growth 96h inconclusive
FC(F)(F)c1ccc2c(c1)nnn2C1CCN(Cc2nnnn2Cc2ccccc2)CC1	Pf growth 96h 10µM, Pf growth 48h 7.4µM, AmpC detergent inconclusive
CCN(CC)c1ccc(/C=C/c2cc(-c3ccccc3)c3ccccc3n2)cc1	Pf growth 96h 11.7µM, Pf growth 48h inconclusive
CCOc1ccc(/C(O)=C2/C(=O)C(=O)N(CCCN3CCOCC3)C2c2ccc(F)cc2)cc1C (stereo not given)	none
Cc1nc2cccnc2n1-c1cccc(C(=O)NCCc2ccc(S(N)(=O)=O)cc2)c1	none (no result: SARS PLpro yeast, Pf growth 96h, Pf growth 48h, AmpC no deterg)
CC(C)CNC(=S)NC1CC2CCCC(C1)N2Cc1cccs1 (stereo not given)	Pf growth 96h 3.7µM, Pf growth 48h 13µM
CCCNc1ccc(-c2nc(-c3ccncc3)no2)cc1[N+](=O)[O-]	none (no result: SARS PLpro yeast, Pf growth 96h, Pf growth 48h, AmpC no deterg)
COc1nnc(-c2ccc(N3CCOCC3)c(NC(=O)c3ccccc3)c2)c2ccccc12	Pf growth 96h inconclusive, AmpC detergent inconclusive (no result: Pf growth 48h)
Nc1c(C(=O)NCc2ccccc2)sc2nc(N3CCOCC3)c3c(c12)CCCC3	Pf growth 96h 12µM, Pf growth 48h inconclusive
CC1=CC(=C(C#N)C#N)C=C(C)N1Cc1ccccc1	Pf growth 96h 4.7µM, Pf growth 48h inconclusive
O=C(C1=C[C@H](c2ccccc2)C[C@H](OCc2ccc(CO)cc2)O1)N1CCCCCCC1	Pf growth 96h inconclusive, Pf growth 48h inconclusive
COc1ccc(-c2ccc(-c3nc4c(c(=O)[nH]c(=O)n4Cc4ccccc4)n3C)o2)c([N+](=O)[O-])c1	Pf growth 96h inconclusive, Pf growth 48h inconclusive
Oc1ccccc1O	Pf growth 48h inconclusive, Sm TGR block 16µM, AmpC detergent inconclusive (no result: SARS PLpro yeast)
O=CC1=C(N2CCOCC2)/C(=C\c2ccccc2)CC1	Sm TGR block 25µM
CC(C)CNC(=S)NC1CC2CCCC(C1)N2Cc1ccco1 (stereo not given)	Pf growth 96h 12µM
Cc1nn(Cc2ccccc2)c(C)c1NC(=O)CSc1n[nH]c(C)c1[N+](=O)[O-]	Pf growth 48h inconclusive, AmpC detergent inconclusive
C(=C/c1ccccc1)/CN1CCN(C(c2ccccc2)c2ccccc2)CC1	Pf growth 96h 7.2µM, Pf growth 48h inconclusive (no result: SARS PLpro yeast, AmpC no deterg, Sm TGR block, AmpC detergent)
Cc1cccc(OCC(=O)NC(Cc2ccccc2)C(=O)O)c1 (stereo not given)	none
Cc1ccc(Cn2nnnc2CN2CCC(O)(c3ccccc3F)CC2)cc1	Pf growth 48h 15µM
COP(=O)(OC)c1nc(-c2cccc3ccccc23)oc1NCc1ccccc1	Pf growth 96h inconclusive, Pf growth 48h inconclusive
Cc1ccc(CSc2nnc([C@@H](N)C(C)C)o2)cc1	none (no result: SARS PLpro yeast, Pf growth 96h, Pf growth 48h, AmpC no deterg)
CC(=O)Nc1ccc(NC(=O)CCc2c(C)nc3c(c(C)nn3-c3ccc(C)cc3)c2C)cc1	none (no result: SARS PLpro yeast, Pf growth 96h, Pf growth 48h, AmpC no deterg)
CN1CCN(c2nc(N(C)C)oc(=O)c2C#N)CC1	Pf growth 96h 0.0037µM
Cc1cccc(C(=O)Nc2ccccc2C(=O)NCc2ccco2)c1	SARS PLpro yeast inconclusive
COc1ccc(NC(=S)NC(=O)Cc2ccccc2)c(OC)c1	Sm TGR block 10µM, AmpC detergent inconclusive
CC(=O)N(Cc1cc2cc(C)c(C)cc2n2nnnc12)CC1COCCO1 (stereo not given)	Pf growth 96h 2.9µM
COc1ccc(NC2CCCN(C(=O)c3cn(C)c4ccccc34)C2)cc1 (stereo not given)	none
CC(SCC(=O)Nc1ccccc1)c1nc2ccccc2c(=O)[nH]1 (stereo not given)	Pf growth 96h inconclusive
Cc1ccccc1-c1nc(P(=O)(c2ccccc2)c2ccccc2)c(N2CCOCC2)o1	Pf growth 96h inconclusive, Pf growth 48h 14.7µM
Cc1nn(Cc2ccc(Cl)cc2)c(C)c1NC(=O)CSc1n[nH]c(C)c1[N+](=O)[O-]	Pf growth 96h 13µM
Cc1cc(=O)n2nc(N3CCC(C(=O)Nc4ccc(C(C)C)cc4)CC3)sc2n1	none (no result: SARS PLpro yeast, Pf growth 96h, Pf growth 48h, AmpC no deterg)
COc1ccc(OCC(=O)OCC(=O)NCC2CCCCC2)cc1	none
COCC(=O)N1CCC(n2nnc3cc(C(F)(F)F)ccc32)CC1	Pf growth 96h 5.2µM
CCOCCCNC(=O)C(c1ccc(Cl)cc1)N(Cc1ccc2c(c1)OCO2)C(=O)c1ccc(NC(C)=O)cc1 (stereo not given)	none (no result: SARS PLpro yeast, Pf growth 96h, Pf growth 48h, AmpC no deterg)
CCn1c(=O)c2cc(C(=O)N(C)c3cc(Cl)c(OC)cc3OC)sc2c2ccccc21	none (no result: SARS PLpro yeast, Pf growth 96h, Pf growth 48h, AmpC no deterg)
COc1cc(/C=C(\C#N)C(=O)NCC2CCCO2)ccc1OCC(=O)O (stereo not given)	Pf growth 96h 2.3µM
O=P(C1=C(N2CCOCC2)/C(=C\c2ccccc2)CC1)(N1CCOCC1)N1CCOCC1	Pf growth 48h inconclusive, Sm TGR block 45µM
CCOc1ccc(CCNC(=O)COC(=O)Cn2nc(C)c([N+](=O)[O-])c2C)cc1OCC	AmpC no deterg inconclusive, AmpC detergent inconclusive
CN(C)/C=N/c1nc(Sc2ccc(C(F)(F)F)cc2[N+](=O)[O-])n[nH]1	none
O=C(/C=C\c1ccco1)Nc1ccc(N2CCN(C(=O)c3ccccc3)CC2)cc1	Pf growth 96h 5.9µM, Pf growth 48h inconclusive
Cn1c(=O)n(C)c2cc(N3CCOCC3)c(NS(=O)(=O)c3ccc(Br)cc3)cc21	none (no result: SARS PLpro yeast, Pf growth 96h, Pf growth 48h, AmpC no deterg)
O=C(/C=C/c1ccco1)N1CCN(c2ccccc2)CC1	Sm TGR block 11µM, AmpC detergent inconclusive
O=C(/C=C/c1ccco1)N1CCN(C/C=C/c2ccccc2)CC1	Pf growth 96h inconclusive, Sm TGR block 40µM
Cc1cc(C)n(C(=O)CNC(=O)c2ccccc2Br)n1	none
Cc1ccc(S(=O)(=O)Nc2ccc(-c3nc4cc(NS(=O)(=O)c5ccc(C)cc5)ccc4o3)cc2)cc1	Pf growth 96h 4.15µM, AmpC detergent inconclusive (no result: Pf growth 48h)
CC(C)CC(=O)Nc1ccc(-c2cn3ccsc3n2)cc1	Pf growth 96h 13µM
CCOP(=O)(c1ccccc1)c1nc(-c2ccccc2C)oc1N1CCCCC1 (stereo not given)	Pf growth 48h 13.1µM
COc1ccccc1C(=O)NCC(=O)N/N=C/c1cccc(Cl)c1	Pf growth 96h 2.1µM

High-throughput results from PubChem BioAssay.
